These results are taken from PubChem BioAssay.

One may read the inhibition as the change of the read-out against control, counted positive when it falls.

A short description of assay [1]: antimalarial activity against Dd2 strain (AID 2302;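 active = growth inhibition above 50% at the single 2 µM test dose, taken to imply half-maximal potency below 2 µM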;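 also: 0% = DMSO untreated growth and 100% = chloroquine plus artemisinin killed control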). The conditions noted are these: P. falciparum Dd2 in RBCs, LDH growth readout, 72 h; at 2 µM; stronger effect = higher value.
Assay [2] can be described thus: HepG2 cytotoxicity, primary screen, cytotoxicity control for P. falciparum antimalarial project, cell-based, ATP luminescence (AID 2303;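 active = inhibition above 50%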;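 also: 0% = DMSO wells and 100% = digitonin-killed cells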). The conditions noted are these: HepG2 viability, 24-48 h, at 10 µM, stronger effect = higher value.
Assay [3] concerns the target L-lactate dehydrogenase (Plasmodium falciparum (isolate CDC / Honduras)) (UniProt Q27743). Description: PfLDH activity inhibition – cell lysate, 3D7 strain, counter-screen for P. falciparum growth inhibition project (AID 2304).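 Also: 0% = vehicle and 100% = reference inhibitor.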 The note with it: P. falciparum 3D7 crude extract, LDH APAD/NBT absorbance; at 2 µM; stronger effect = higher value. For orientation: A counterscreen serves to expose hits that act by an unwanted route or on another target.

Assay [4] in a line: inhibition of 3D7 malaria parasite growth – strain 3D7 (AID 2306).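 Also: 0% = DMSO wells and 100% = chloroquine plus artemisinin control wells.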 The note with it: P. falciparum 3D7 erythrocytic growth, LDH absorbance, 72 h; at 2 µM; stronger effect = higher value.
Assay [5] addresses Calcium-dependent protein kinase 1 (Plasmodium falciparum (isolate 3D7)) (UniProt P62344). Put plainly: PfCDPK1 kinase inhibitors, biochemical, TCAMS library (AID 1159585; cut-off not given, nearly all actives have IC50 up to about 0.98 µM;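 also: inhibitors leave more ATP so luminescence rises with inhibition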). The note with it: recombinant PfCDPK1, Kinase-Glo ATP depletion luminescence. (In general: In Kinase-Glo more light means more ATP remaining.)
In assay [6] the target is Plasmodium falciparum protein kinase 6 (PK6, PF3D7_1337100) (UniProt Q8IDW1). Description: PfPK6 kinase inhibitors, biochemical, TCAMS library (AID 1159586). The conditions noted are these: recombinant PfPK6, Kinase-Glo ATP depletion luminescence.
Chain of Plasmodium falciparum protein kinase 6 (PK6, PF3D7_1337100) (Q8IDW1 1-305): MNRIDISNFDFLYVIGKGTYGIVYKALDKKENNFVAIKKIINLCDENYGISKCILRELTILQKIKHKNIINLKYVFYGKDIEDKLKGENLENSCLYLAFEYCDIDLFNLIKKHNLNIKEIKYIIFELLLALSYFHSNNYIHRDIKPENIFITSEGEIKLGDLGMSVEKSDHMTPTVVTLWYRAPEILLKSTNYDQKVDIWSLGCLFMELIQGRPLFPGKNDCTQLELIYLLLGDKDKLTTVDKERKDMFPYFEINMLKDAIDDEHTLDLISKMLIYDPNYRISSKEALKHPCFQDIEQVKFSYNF
Assay [7] addresses Protein kinase 7 (PK7), Plasmodium falciparum 3D7 (PF3D7_0213400) (UniProt Q7YTF7). Description: inhibition of Plasmodium PK7 catalytic activity – biochemical, TCAMS antimalarial set, Kinase-Glo luminescence (AID 1159587). The conditions noted are these: recombinant PfPK7, Kinase-Glo ATP depletion luminescence.
Assay [8] has as its target Calcium-dependent protein kinase 4 (Plasmodium falciparum (isolate 3D7)) (UniProt Q8IBS5). Description: PfCDPK4 kinase inhibitors, biochemical, TCAMS library (AID 1159588; cut-off not given, nearly all actives have IC50 up to about 0.91 µM). The conditions noted are these: recombinant PfCDPK4, Kinase-Glo ATP depletion luminescence.

The structures appear in SMILES notation. Unmarked numbers belong to inactive results. For some of these results: Entries with a potency or affinity are not part of this list. The source made the active and inactive calls. Unless noted, no rule for the calls is given here.

Chain of Calcium-dependent protein kinase 4 (Plasmodium falciparum (isolate 3D7)) (Q8IBS5 whole entry, looked up): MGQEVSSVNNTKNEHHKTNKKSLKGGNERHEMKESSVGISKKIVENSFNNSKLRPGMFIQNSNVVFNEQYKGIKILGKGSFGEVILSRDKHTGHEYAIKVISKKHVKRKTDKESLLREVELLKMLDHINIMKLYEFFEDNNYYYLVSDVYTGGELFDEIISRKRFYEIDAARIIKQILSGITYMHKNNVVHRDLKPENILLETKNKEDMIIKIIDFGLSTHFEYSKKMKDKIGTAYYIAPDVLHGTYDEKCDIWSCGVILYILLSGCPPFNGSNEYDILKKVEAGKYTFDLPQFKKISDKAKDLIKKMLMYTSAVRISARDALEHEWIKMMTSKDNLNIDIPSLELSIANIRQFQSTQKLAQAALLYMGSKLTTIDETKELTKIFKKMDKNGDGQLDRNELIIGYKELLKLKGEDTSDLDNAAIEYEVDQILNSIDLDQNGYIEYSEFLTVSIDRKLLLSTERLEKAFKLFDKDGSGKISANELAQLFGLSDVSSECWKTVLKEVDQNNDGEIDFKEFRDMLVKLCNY
Chain of Protein kinase 7 (PK7), Plasmodium falciparum 3D7 (PF3D7_0213400) (Q7YTF7 1-343): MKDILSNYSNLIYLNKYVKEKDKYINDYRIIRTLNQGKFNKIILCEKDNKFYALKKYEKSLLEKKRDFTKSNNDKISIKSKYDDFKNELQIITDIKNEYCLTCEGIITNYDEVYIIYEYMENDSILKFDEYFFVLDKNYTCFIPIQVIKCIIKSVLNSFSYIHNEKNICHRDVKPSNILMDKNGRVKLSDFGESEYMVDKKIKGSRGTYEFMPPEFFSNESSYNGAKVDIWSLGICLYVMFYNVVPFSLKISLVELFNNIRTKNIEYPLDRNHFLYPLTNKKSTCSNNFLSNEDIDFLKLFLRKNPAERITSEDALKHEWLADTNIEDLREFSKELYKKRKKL
Chain of Calcium-dependent protein kinase 1 (Plasmodium falciparum (isolate 3D7)) (P62344 whole entry, looked up): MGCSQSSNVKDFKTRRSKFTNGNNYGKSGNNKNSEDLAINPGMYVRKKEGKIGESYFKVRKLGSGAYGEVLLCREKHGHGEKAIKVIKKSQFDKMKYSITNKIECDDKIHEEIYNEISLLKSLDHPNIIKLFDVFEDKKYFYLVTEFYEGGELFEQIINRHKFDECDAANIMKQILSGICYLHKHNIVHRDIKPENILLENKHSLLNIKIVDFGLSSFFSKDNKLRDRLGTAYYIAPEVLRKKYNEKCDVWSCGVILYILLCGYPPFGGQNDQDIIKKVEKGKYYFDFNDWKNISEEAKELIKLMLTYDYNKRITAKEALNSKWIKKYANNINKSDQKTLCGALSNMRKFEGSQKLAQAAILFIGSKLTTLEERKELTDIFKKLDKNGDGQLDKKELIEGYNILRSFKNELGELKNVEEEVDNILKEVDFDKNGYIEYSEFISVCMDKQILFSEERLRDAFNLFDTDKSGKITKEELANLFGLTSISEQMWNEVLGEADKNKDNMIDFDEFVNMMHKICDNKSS
Chain of L-lactate dehydrogenase (Plasmodium falciparum (isolate CDC / Honduras)) (Q27743 whole entry, looked up): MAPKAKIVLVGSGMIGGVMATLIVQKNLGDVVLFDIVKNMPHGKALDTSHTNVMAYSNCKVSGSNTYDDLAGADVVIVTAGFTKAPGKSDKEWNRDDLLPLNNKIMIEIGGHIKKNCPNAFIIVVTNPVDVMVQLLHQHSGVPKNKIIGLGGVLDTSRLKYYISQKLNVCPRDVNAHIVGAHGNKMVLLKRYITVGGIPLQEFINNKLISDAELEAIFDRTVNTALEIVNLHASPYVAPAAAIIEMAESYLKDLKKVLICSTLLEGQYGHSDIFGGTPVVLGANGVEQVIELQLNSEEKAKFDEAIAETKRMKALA

For the compound `CC1(C)N=C(N)N=C(N)C1c1ccc(Cl)c(Cl)c1` (stereo not given), the figures for the growth inhibition in assay [1] and in assay [4] were 0% and 95% (active), respectively. Further, the inhibition in assay [2] was 47%; in assay [3], -6%. Also, the result in assay [5], in assay [6], in assay [7] and in assay [8] was inactive.

Take `NS(=O)(=O)c1cccc(-c2ccc3c(=O)[nH]cnc3c2)c1`: the growth inhibition was 100% (active) in assay [1] and 99% (active) in assay [4]. Also, the results for the inhibition in assay [2] and in assay [3] were 6% and 4%, respectively. Also, the outcome in assay [5], in assay [6], in assay [7] and in assay [8] was inactive.

Regarding `NC(=O)c1sc(-n2cnc3ccccc32)cc1OCc1ccccc1[N+](=O)[O-]`, the growth inhibition in assay [1] is 46%; in assay [4] it was 99% (active). Besides, the inhibition was 10% in assay [2] and -2% in assay [3]. The outcome in assay [5], in assay [6], in assay [7] and in assay [8] was inactive.

`NC(N)=NC(=O)Nc1cc(Cl)c(Cl)c(Cl)c1`: the results for the growth inhibition in assay [1] and in assay [4] were 100% (active) and 101% (active), respectively. The inhibition in assay [2] was -2%; in assay [3], 6%. Also, the outcome in assay [5], in assay [6], in assay [7] and in assay [8] was inactive.

For the compound `CN1CCN(CCCSc2ccc3c(c2)ncn3-c2cc(OCc3ccccc3C(F)(F)F)c(C(N)=O)s2)CC1`, the growth inhibition was 86% (active) in assay [1] and 101% (active) in assay [4]. Besides, the values for the inhibition in assay [2] and in assay [3] were 28% and 8%, respectively. The outcome in assay [5], in assay [6], in assay [7] and in assay [8] was inactive.

`Cn1cncc1C(=O)Nc1cccc(-c2cccc(-c3nc4ccc(C(F)(F)F)cc4[nH]3)c2)c1`: the growth inhibition is 99% (active) in assay [1] and 103% (active) in assay [4]. Besides, the inhibition was 38% in assay [2] and 0% in assay [3]. In addition, the outcome in assay [5], in assay [6], in assay [7] and in assay [8] was inactive.

Regarding `COc1ccc(-c2cccc(NC(=O)c3ccccc3)c2)cc1CN1CCCN(C)CC1`, the values for the growth inhibition in assay [1] and in assay [4] were 25% and 98% (active), respectively. The inhibition in assay [2] was 22%; in assay [3] it was -7%. For the same compound, the outcome in assay [5], in assay [6], in assay [7] and in assay [8] was inactive.

For `COc1cc(-c2nc(-c3ccccc3)c(-c3ccc([N+](=O)[O-])cc3)[nH]2)cc(OC)c1O`, the results for the growth inhibition in assay [1] and in assay [4] were 56% (active) and 98% (active), respectively. In addition, the values for the inhibition in assay [2] and in assay [3] were 7% and -3%, respectively. The outcome in assay [5], in assay [6], in assay [7] and in assay [8] was inactive.

For `Cc1cc(OCC2CCCO2)c2cc(NC(=O)C(=O)Nc3ccc4nc(C)cc(OCC5CCCO5)c4c3)ccc2n1` (stereo not given), the figures for the growth inhibition in assay [1] and in assay [4] were 32% and 96% (active), respectively. Further, the inhibition in assay [2] is 7%; in assay [3], -4%. In addition, the result in assay [5], in assay [6], in assay [7] and in assay [8] was inactive.

For `O=C(Nc1ccccc1)N(Cc1cccc(-c2ccc(CNCCc3ccccc3)cc2)c1)C1CCN(Cc2ccccc2)CC1`, the values for the growth inhibition in assay [1] and in assay [4] were 95% (active) and 101% (active), respectively. For the same compound, the figures for the inhibition in assay [2] and in assay [3] were 100% (active) and 3%, respectively. The result in assay [5], in assay [6], in assay [7] and in assay [8] was inactive.

Turning to `Cc1cccc2[nH]c(-c3ccc(-c4ccc(CN5CCCC5CN)cc4)cc3)nc12` (stereo not given), the growth inhibition in assay [1] is 65% (active); in assay [4], 99% (active). In addition, the inhibition in assay [2] was 28%; in assay [3] it was 1%. Moreover, the outcome in assay [5], in assay [6], in assay [7] and in assay [8] was inactive.

`O=C(Nc1cccc(C(F)(F)F)c1)c1ccc(S(=O)(=O)NCC2CCN(CC3CCCCC3)CC2)cc1`: the growth inhibition was 49% in assay [1] and 100% (active) in assay [4]. The inhibition is 24% in assay [2] and -4% in assay [3]. The result in assay [5], in assay [6], in assay [7] and in assay [8] was inactive.

Take `CCC1CN2CCc3c([nH]c4ccc(OC)cc34)[C@@H]2C[C@@H]1CC1NCCc2cc(OC)c(OC)cc21` (stereo not given in full): the growth inhibition was 21% in assay [1] and 100% (active) in assay [4]. The figures for the inhibition in assay [2] and in assay [3] were 17% and -2%, respectively. Moreover, the result in assay [5], in assay [6], in assay [7] and in assay [8] was inactive.

For the compound `CC(=O)Nc1ccc(CN2CCc3ccc(NS(=O)(=O)c4cccc(OCc5ccc(Cl)cc5)c4)cc3CC2)s1`, the growth inhibition is 7% in assay [1] and 93% (active) in assay [4]. In addition, the inhibition in assay [2] is 23%; in assay [3], -3%. Also, the outcome in assay [5], in assay [6], in assay [7] and in assay [8] was inactive.

Take `CCN1CCC(N(Cc2ccc(-c3ccc(C(F)(F)F)cc3)cc2)C(=O)Cn2c(SCc3cccc(F)c3F)cc(=O)c3ccccc32)C1` (stereo not given): the results for the growth inhibition in assay [1] and in assay [4] were 91% (active) and 90% (active), respectively. The values for the inhibition in assay [2] and in assay [3] were 42% and 5%, respectively. For the same compound, the outcome in assay [5], in assay [6], in assay [7] and in assay [8] was inactive.

In the case of `COc1ccc(S(=O)(=O)Nc2cc(C)cc(Br)c2OC)cc1N1CCN(C(=O)C(Cl)(Cl)Cl)CC1`, the growth inhibition in assay [1] is 66% (active); in assay [4] it was 91% (active). The inhibition in assay [2] was 9%; in assay [3] it was 0%. The result in assay [5], in assay [6], in assay [7] and in assay [8] was inactive.

As for `CC(C)(C)c1ccc(OCC(=O)NC2CCN(c3ccnc4cc(Cl)ccc34)C2)cc1` (stereo not given), the growth inhibition in assay [1] was 100% (active); in assay [4] it was 98% (active). Also, the inhibition in assay [2] is 17%; in assay [3], -2%. The outcome in assay [5], in assay [6], in assay [7] and in assay [8] was inactive.

For the compound `CCCN1CCN(CCCNc2c3ccccc3nc3ccccc23)CC1`, the growth inhibition in assay [1] was -1%; in assay [4] it was 99% (active). The inhibition in assay [2] was 36%; in assay [3] it was -7%. The result in assay [5], in assay [6], in assay [7] and in assay [8] was inactive.

In the case of `CCOc1cc(CC)ccc1C1CCN(CCCCNC(=O)c2ccc(NC(=O)c3ccc(C#N)cc3)cc2)CC1`, the values for the growth inhibition in assay [1] and in assay [4] were 50% (active) and 91% (active), respectively. For the same compound, the inhibition was 55% (active) in assay [2] and -1% in assay [3]. The outcome in assay [5], in assay [6], in assay [7] and in assay [8] was inactive.

On to `COc1ccccc1Cc1c(C)nc2nc(N)nc(N)c2c1C`, for which the growth inhibition is 2% in assay [1] and 96% (active) in assay [4]. For the same compound, the inhibition in assay [2] is 69% (active); in assay [3], -3%. In addition, the outcome in assay [5], in assay [6], in assay [7] and in assay [8] was inactive.
